Screening results: PubChem, The Scripps Research Institute Molecular Screening Center
Hits are enriched below; roughly 4.8% of the tested compounds scored in any of these assays.
hgDAF-12 ag = agonists of H. glycines DAF-12 nuclear receptor | HEK293 GAL4-hgDAF12 UAS-luciferase reporter, agonist luminescence; normalized to butyrate control | activation, % at 6.8 µM | hit rate 1.8% among 370,000 | AID 687014;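 active = activation above a cutoff set at the mean of all screened compounds plus 3 SD, cut at about 10% in these data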;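 also: 0% = DMSO wells and 100% = sodium butyrate wells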
SMARCA2 activ = activators of SMARCA2 function; MG213 cells, MMTV-luciferase reporter, dexamethasone, overnight; activation, % at 9.1 µM; hit rate 1% among 370,000; in the data active = activation above about 7.8%;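 also: 0% = vehicle wells and 100% = reference activator wells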
DAX1 inh-1 = inhibits human nuclear receptor DAX1; P51843; HEK293 Gal4-DAX1 luciferase reporter, luminescence; inhibition, % at 6.75 µM; hit rate 0.99% among 340,000; AID 504766;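 active = inhibition above the mean over all tested compounds plus 3 SD, cut at about 4.2% in these data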;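 also: 0% = DAX1-transfected cells with DMSO and 100% = empty-vector control cells with DMSO; inhibition shows as a rise in luminescence from relieved DAX1 repression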
hcDAF-12 act = H. contortus DAF-12 activation, primary screen; hit rate 1.4% among 370,000; HEK293 hcDAF-12 lit1-tk-luc reporter, luminescence; 0% DMSO, 100% Δ7-dafachronic acid; activation, % at 6.8 µM;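 active = activation above the mean of all tested compounds plus 3 SD, cut at about 5.5% in these data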;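 also: 100% = response to 3 µM Δ7-dafachronic acid high control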
ssDAF12 agonist = activators of S. stercoralis DAF-12 nuclear receptor | activation, % at 6.8 µM | AID 652126 | HEK293 ssDAF-12/GRIP1 lit1-tk-luc reporter, luminescence; % of 3 µM dafachronic acid response | hit rate 1% among 370,000;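 active = activation above the mean over all tested compounds plus 3 SD, cut at about 0.9% in these data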;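 also: 0% = DMSO-only wells and 100% = 3 µM delta7-dafachronic acid wells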
DAX1 inh-2 = inhibitors of DAX1 repression of SF-1 activated StAR promoter; HEK293T StAR-luciferase reporter, SF-1/DAX-1 repression relief; AID 652010; hit rate 1.1% among 370,000; inhibition, % at 6.8 µM;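 active = inhibition above the mean over all tested compounds plus 3 SD, cut at about 3.6% in these data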;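 also: 0% = DAX-1 cells with DMSO and 100% = cells lacking DAX-1 with DMSO; higher inhibition means more luminescence from relief of DAX-1 repression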
hgDAF12 ag = confirmation of H. glycines DAF-12 agonists. HEK293 GAL4-hgDAF12 luciferase reporter, agonist mode; percent of butyrate response. hit rate 80% among 3,300. activation, % at 6.8 µM. shares compounds with hgDAF-12 ag. AID 743050;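 active = mean activation over triplicate wells above the hit cutoff derived from the earlier primary screen, cut at about 11% in these data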;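 also: 0% = DMSO low control and 100% = 2 mM sodium butyrate high control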
LXR ag 2 = activates human LXR-beta, counter-screen for DAF-12 agonists; shares compounds with hgDAF-12 ag; HEK293 Gal4-LXR luciferase reporter, 24 h; activation, % at 6.8 µM; 3,300 tested, under 10 active;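 active = mean activation of the triplicate above a set limit carried over from the primary screen, none filed active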
Target sequence (P55055 whole entry, looked up, the tested form may be a part): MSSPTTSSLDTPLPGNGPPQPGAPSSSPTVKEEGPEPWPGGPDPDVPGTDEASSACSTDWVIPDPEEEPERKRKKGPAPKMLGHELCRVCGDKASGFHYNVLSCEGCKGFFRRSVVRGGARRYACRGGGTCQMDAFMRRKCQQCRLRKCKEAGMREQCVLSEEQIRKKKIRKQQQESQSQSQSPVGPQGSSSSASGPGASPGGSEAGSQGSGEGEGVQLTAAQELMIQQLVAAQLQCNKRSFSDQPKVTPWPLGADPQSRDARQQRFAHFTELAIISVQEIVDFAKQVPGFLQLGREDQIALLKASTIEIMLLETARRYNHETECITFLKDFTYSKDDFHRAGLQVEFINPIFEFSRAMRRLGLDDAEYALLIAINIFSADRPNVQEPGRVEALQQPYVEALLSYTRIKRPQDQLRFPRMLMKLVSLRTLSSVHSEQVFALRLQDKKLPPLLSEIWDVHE
* = called active by the depositor; · = no result shown.

SMILES | hgDAF-12 ag | SMARCA2 activ | DAX1 inh-1 | hcDAF-12 act | ssDAF12 agonist | DAX1 inh-2 | hgDAF12 ag | LXR ag 2
O=C(OC12CCCN(C1)/C(=C/c1cccc(Cl)c1)C2)c1ccc(Cl)cc1 (stereo not given) | -3 | -4 | · | 2 | -1 | 1 | · | ·
CN(C)c1cccc(C(=O)NNC(=O)CN2C(=O)C3CC=CCC3C2=O)c1 (stereo not given) | 14* | 6 | 5.7* | 4 | -1 | 3 | 3 | 1
O=C(N/N=C/C1CC=CCC1)c1ccc(Cl)cc1O (stereo not given) | 16* | 2 | -1 | 4 | 1.1* | 1 | 0 | 0
COc1cccc(-n2cc(-c3ccc(F)cc3)[nH]c2=S)c1 | 20* | 8 | 3 | 5.6* | 0 | 1 | 12* | 1
Cc1ccc(SCc2nc3ccccc3[nH]2)cc1 | 14* | 0 | 3 | 1 | -1 | 2 | 12* | 1
Cc1cccc(NC(=O)Nc2nnc([C@@H]3C[C@H](O)[C@@H](CO)O3)s2)c1 | 4 | -3 | · | 2 | -1 | 2 | · | ·
Cc1ccc(N2Cc3ccccc3OC(C)C2=O)cc1 (stereo not given) | 0 | 4 | 0 | 1 | -2 | 1 | · | ·
Cn1c(CC(=O)Nc2ccccc2Cl)nnc1SCC(=O)NC1CCCCC1 | 1 | -3 | 1 | 3 | -1 | 0 | · | ·
Cc1nn(-c2ccccc2)c(N)c1N=Nc1ccc2ccccc2c1 | 23* | 6 | 2 | 3 | 1 | 3 | 18* | 1
O=C(Nc1ccc(-c2cn3ccsc3n2)cc1)C1CC1 | 10 | 2 | 0 | 2 | 0 | 3 | · | ·
CCCn1c(C)cc(C(=O)CN2C(=O)NC3(CCCCCC3)C2=O)c1C | 16* | -3 | 1 | 4 | -1 | 3 | 8 | 0
COc1ccc(C2CC(=O)C(c3cccc(C)c3)=CN2Cc2ccccc2)cc1 (stereo not given) | -1 | 0 | · | -3 | -1 | -1 | · | ·
O=C(CN1CCOc2ccccc21)NC1CCN(Cc2ccccc2)CC1 | -2 | -2 | 1 | 0 | 0 | -1 | · | ·
Fc1ccc(/C=C/c2nnc(-c3cccs3)o2)cc1 | 15* | 7 | 2 | 4 | 0 | 3.7* | 12* | 1
COc1ccc2c(c1OC)C(=O)OC2Nc1nc(-c2cc3ccccc3oc2=O)cs1 (stereo not given) | 18* | 4 | 0 | 5 | 1 | 4.3* | 17* | 1
CN(Cc1cccc(F)c1)C(=O)c1ccc(S(=O)(=O)N2CCCCCC2)cc1 | -1 | -7 | -1 | 0 | -2 | -2 | · | ·
O=C(O)Cn1c(=O)c2c(c3ccccc31)CCC2 | -3 | -2 | 2 | -2 | -1 | 0 | · | ·
COc1ccc(-c2nc3cc([N+](=O)[O-])ccc3o2)cc1 | 14* | 3 | 6.2* | 2 | 0 | 2 | 17* | 1
COc1ccc2oc(-c3ccco3)cc(=O)c2c1 | 19* | 3 | 1 | 3 | 0 | 4.5* | 14* | 1
NC(=O)c1c(-c2ccccc2)oc2ccc(O)cc12 | -2 | 7 | 0 | -1 | -1 | 0 | · | ·
CCCc1[nH]n(-c2ccc(F)cc2)c(=O)c1C=NCC1CCCO1 (stereo not given) | 1 | 0 | 0 | 0 | -2 | -1 | · | ·
CC(=O)N(CN1C(=O)c2ccc([N+](=O)[O-])cc2C1=O)c1cccc(C(=O)O)c1 | 0 | 0 | 0 | 0 | -1 | 0 | · | ·
CCNC(=O)C1CCCN(C(=O)C(c2ccccc2)c2ccccc2)CC1 (stereo not given) | 0 | -3 | · | -1 | -1 | 0 | · | ·
Cc1ccnc(NC(=O)Nc2ccc(F)cc2)c1 | 14* | 6 | 2 | 5 | 1 | 3 | 19* | 1
O=C(Cc1ccccc1F)Nc1ccc(SC(F)F)cc1 | 17* | 4 | 3 | 5 | 0 | 3 | 14* | 0
Cc1ccc(N=C2C(=O)Nc3ccccc32)cc1C | -2 | 2 | -1 | -1 | 0 | 0 | · | ·
